High-throughput results (PubChem BioAssay)
RORgamma inh – qHTS for inhibitors of ROR gamma transcriptional activity; 310,000 compounds, 5.4% hits; Potency, µM (doses to about 53.6 µM), without a hit: top-dose activity change, negative = inhibition, most hits filed as inhibitors; Drosophila S2 Gal4-RORgamma UAS-luciferase reporter, 20 h; Nuclear receptor ROR-gamma (Mus musculus), P51450; further: on the % scale 0 is the no-effect control and ±100 the full control effect; nearly all actives have a fitted effect of over 60% in size
Target sequence (P51450 whole entry, looked up, the tested form may be a part): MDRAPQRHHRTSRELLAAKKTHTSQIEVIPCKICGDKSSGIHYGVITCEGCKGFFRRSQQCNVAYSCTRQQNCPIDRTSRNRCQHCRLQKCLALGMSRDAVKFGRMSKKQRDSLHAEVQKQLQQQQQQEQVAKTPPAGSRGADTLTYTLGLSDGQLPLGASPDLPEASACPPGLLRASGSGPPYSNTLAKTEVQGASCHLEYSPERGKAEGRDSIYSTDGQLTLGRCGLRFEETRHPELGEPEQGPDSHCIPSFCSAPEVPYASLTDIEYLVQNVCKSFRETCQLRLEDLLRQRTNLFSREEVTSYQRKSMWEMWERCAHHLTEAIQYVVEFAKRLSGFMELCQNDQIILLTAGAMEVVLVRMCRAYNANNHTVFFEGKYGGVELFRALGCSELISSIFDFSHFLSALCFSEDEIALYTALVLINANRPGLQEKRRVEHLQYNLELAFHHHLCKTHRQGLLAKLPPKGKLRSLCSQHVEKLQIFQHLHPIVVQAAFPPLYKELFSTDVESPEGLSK
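Read-out: Photinus luciferase luminescence; inhibitors lower reporter signal. Insect Schneider cells with Gal4-ROR gamma fusion under metallothionein promoter, UAS reporter; 700 uM final copper sulfate induction, 20 hr, ambient temperature.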
VP16 counter – VP16 counterscreen qHTS for inhibitors of ROR gamma transcriptional activity; Drosophila S2 Gal4-VP16 UAS-luciferase, luminescence, 20 h; AID 2546, 2010; Potency, µM (doses to about 53.6 µM), without a hit: top-dose activity, negative = inhibition, actives largely listed as inhibitors; 310,000 compounds, 3.5% hits;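 further: Gal4-VP16 expression switched on by copper sulfate through the metallothionein promoter; on the % scale 0 is the no-effect control and ±100 the full control effect; nearly all actives have a fitted effect of over 50% in size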
GLP-1R agonist – qHTS of GLP-1 Receptor Agonists | Glucagon-like peptide 1 receptor (Homo sapiens), P43220 | 380,000 compounds, 0.007% hits | HEK293 GLP-1R CRE-luciferase, luminescence, 4-6 h; cells express a hypersensitive GLP-1R form | Potency, µM (series often up to 45.6 µM), for the others: at the top dose activation, usual class: activators | AID 624172, 2012; further: % of control where 0% means no effect
GLP1R inv ag – qHTS of GLP-1 Receptor Inverse Agonists (Inhibition Mode). Glucagon-like peptide 1 receptor (Homo sapiens), P43220. 410,000 compounds, 1.6% hits. Potency, µM (highest dose often 38.3 µM), inactives show top-dose activity change, negative = inhibition, hits mostly inhibitors. HEK293 GLP-1R CRE-luciferase, luminescence, 24 h; GLP-1R form is constitutively active. AID 624417, 2012; further: on the % scale 0 is the no-effect control and ±100 the full control effect; nearly all actives have a fitted effect of over 55% in size
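GLP-1R inverse agonism mode: basal reporter luminescence in engineered HEK293 cells measured after one day of compound exposure at 37 deg C, with a 12 min room-temperature detection step.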
HEK293 tox – qHTS of GLP-1 Receptor Inverse Agonists: Cytotox Screen; AID 624418, 2012; 410,000 compounds, 0.13% hits; Potency, µM (titrated, usually from 38.3 µM), without a hit: at the top dose activity change, negative = inhibition, most hits filed as inhibitors; HEK293 cAMP-luciferase reporter cells, luminescence, 24 h;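 further: loss of luciferase light is scored as toxicity; on the % scale 0 is the no-effect control and ±100 the full control effect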
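Step one: seed cells (200 cells/uL, DMEM with 10% Nu serum, 1% pen-strep). Step two: 12-hour incubation at 37 deg C. Step three: pin 23 nL compound, incubate 24 hr. Step four: add luciferase reagent, read luminescence 12 min later.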
Numbers without * were called inactive. This is a sample that favours compounds with a hit; in the whole collection about 5.9% have one here. The call rests on the fitted dose curve; in most records, active means well fitted curve in the direction sought with a large enough effect; inconclusive means small, poorly fitted or top-dose-only effect, or another doubt; inactive means no such curve, though single readings can be large; an effect the other way counts as inactive or inconclusive. Potency means the concentration at half of the fitted maximal effect.

For CCCN1CCN(c2nnc(-n3cccc3C(=O)Nc3cc(Cl)ccc3C)s2)CC1 the results were GLP1R inv ag -18.1% and HEK293 tox 3.5%.
For O=C(CCc1cn(Cc2ccc(F)cc2)c2ccccc12)N1CCOCC1 the results were RORgamma inh 11.4%, VP16 counter inconclusive, GLP-1R agonist 5.2%, GLP1R inv ag inconclusive and HEK293 tox 2.9%.
For O=C(NN=C1CCCCCC1)c1ccc(Cl)s1 the results were RORgamma inh inconclusive, VP16 counter 12.6µM*, GLP-1R agonist -5.3%, GLP1R inv ag 8.1% and HEK293 tox 5.0%.
Screening COc1ccc(C2c3ccc4ccccc4c3Oc3ncn(CCCO)c(=N)c32)cc1 (stereo not given) returned RORgamma inh 3.98µM*, VP16 counter -26.1%, GLP-1R agonist 15.8%, GLP1R inv ag 5.62µM* and HEK293 tox inconclusive.
C=CCNC(=S)N1CCN(c2ncc(C(F)(F)F)cc2Cl)CC1 was read as RORgamma inh -37.8%, VP16 counter 9.4%, GLP-1R agonist 17.9%, GLP1R inv ag 8.91µM* and HEK293 tox -10.3%.
CCC(=O)Nc1cccc(C(=O)/C=C/c2cc(Br)ccc2OC)c1 was read as RORgamma inh 11.2µM*, VP16 counter inconclusive, GLP-1R agonist -19.1%, GLP1R inv ag inconclusive and HEK293 tox inconclusive.
Cc1c(-c2nsc(NC(=O)c3cccs3)n2)nnn1-c1ccc(Cl)cc1 was read as GLP1R inv ag -6.7% and HEK293 tox -19.0%.
COc1cccc(CN2CCC(N(CCc3ccccc3)Cc3ccccc3)CC2)c1OC was read as RORgamma inh -7.7%, VP16 counter -26.4%, GLP-1R agonist -9.2%, GLP1R inv ag 10µM* and HEK293 tox -0.8%.
For CCCCCCn1c2c(c(=N)c3c1CCC3)CCC2 the results were RORgamma inh 11.2µM*, VP16 counter 11.2µM*, GLP-1R agonist 1.6%, GLP1R inv ag inconclusive and HEK293 tox -26.6%.
Screening COc1ccc(C(=O)/C=C/c2cn(CC(O)CN3CCc4ccccc43)c3ccccc23)cc1OC (stereo not given) returned GLP1R inv ag 10µM* and HEK293 tox -23.3%.
Screening CC1(CC(=O)N/N=C/c2cc(Br)c(O)cc2O)OCCO1 returned RORgamma inh 10µM*, VP16 counter -15.4%, GLP-1R agonist -10.8%, GLP1R inv ag 38.5% and HEK293 tox 4.8%.
`CCOc1cccc(C2C(C(=O)c3ccc(C)o3)=C(O)C(=O)N2c2nnc(C)s2)c1` (stereo not given) gave GLP-1R agonist 0.5%, GLP1R inv ag -3.2% and HEK293 tox -3.6%.
Cc1ccc(CNC(=O)CN2C(=O)COc3ccc(S(=O)(=O)Nc4ccccc4)cc32)cc1 was read as GLP-1R agonist 0.0%, GLP1R inv ag -32.2% and HEK293 tox -2.7%.
COc1ccc(/C=N/NC(=S)Nc2cccc(C(=O)O)c2)cc1OC was read as RORgamma inh inconclusive, VP16 counter -26.4%, GLP-1R agonist -3.2%, GLP1R inv ag -19.6% and HEK293 tox 21.5%.
Screening O=[N+]([O-])c1ccc2[nH]c(O)c(N=NC(=S)NCC3CCCO3)c2c1 (stereo not given) returned RORgamma inh 3.98µM*, VP16 counter inconclusive, GLP-1R agonist -0.1%, GLP1R inv ag 95.8% and HEK293 tox inconclusive.
For CC(C)c1ncc([N+](=O)[O-])n1C the results were RORgamma inh -10.8%, VP16 counter 2.2% and GLP-1R agonist -1.6%.
`Nc1ncnc(Sc2ccccc2)c1[N+](=O)[O-]` gave RORgamma inh 10µM*, VP16 counter inconclusive, GLP-1R agonist 0.1%, GLP1R inv ag inconclusive and HEK293 tox -23.1%.
Screening O=C(CN1CCOCC1)Nc1cccc(C(=O)Nc2cccc(C(F)(F)F)c2)c1 returned RORgamma inh 10.7%, VP16 counter -11.3%, GLP-1R agonist -5.4%, GLP1R inv ag -23.2% and HEK293 tox inconclusive.
Brc1ccc2[nH]c3c(c2c1)CCC3 was read as RORgamma inh 8.8%, VP16 counter 4.4%, GLP-1R agonist -1.5%, GLP1R inv ag inconclusive and HEK293 tox -3.8%.
`CN1CCN(CCCNC(=O)c2ccc(/C=C3/Sc4ccccc4N(Cc4cccc(Cl)c4)C3=O)cc2)CC1` gave RORgamma inh inconclusive, VP16 counter inconclusive, GLP-1R agonist 5.3%, GLP1R inv ag inconclusive and HEK293 tox 7.4%.
O=C(CC1SC(=Nc2ccc(OC(F)F)cc2)N(CCN2CCOCC2)C1=O)Nc1ccc(F)cc1F (stereo not given) was read as RORgamma inh inconclusive, VP16 counter -10.6%, GLP-1R agonist 20.4%, GLP1R inv ag inconclusive and HEK293 tox -22.2%.
For COC(C)(C)CCCC(C)C/C=C/C(C)=C/C(=O)O (stereo not given) the results were RORgamma inh 25.0% and VP16 counter -0.9%.
O=C(CON=C1c2ccccc2-c2ccccc21)NC12CC3CC(CC(C3)C1)C2 was read as RORgamma inh 30.7%, VP16 counter inconclusive, GLP-1R agonist 2.9%, GLP1R inv ag 1µM* and HEK293 tox -21.5%.
Screening N#C/C(=C\c1cccnc1)c1ccc([N+](=O)[O-])cc1 returned RORgamma inh inconclusive, VP16 counter 12.6µM*, GLP-1R agonist -2.2%, GLP1R inv ag 11.3% and HEK293 tox 12.0%.
Screening CCC(C)NC(=S)NNC(=O)c1ccc(C(C)(C)C)cc1 (stereo not given) returned RORgamma inh 10µM*, VP16 counter 8.91µM*, GLP-1R agonist -12.4%, GLP1R inv ag inconclusive and HEK293 tox -19.9%.
`O=C(CC(c1cccs1)N1Cc2ccccc2C1=O)Nc1ccc(Cl)cc1` (stereo not given) gave GLP1R inv ag 3.3% and HEK293 tox -5.5%.
Screening CC[C@]1(c2ccccc2)NC(=O)NC1=O returned RORgamma inh -8.8% and VP16 counter -12.9%.
`O=C(C1CC1)N1CCc2cc(Br)cc(S(=O)(=O)Nc3ccc(F)c(F)c3)c21` gave GLP-1R agonist -5.6%, GLP1R inv ag 22.4µM* and HEK293 tox inconclusive.
